# About 83,000 compounds went through this panel and 20% of them were active in at least one assay; those are over-represented in the sample as a whole.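 Activity criterion: percent growth below 10, measured after cells in 96-well plates were exposed to a single compound concentration for 48 hours.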 A number with no mark means an inactive call. The source made the active and inactive calls.
# Tests used:
# Test in all cases: NCI-60 one-dose screen, 48 h (100 = growth as untreated, 0 = no growth, -100 = all killed)
# Conditions in all cases: 10 µM unless noted
# HT29 colon = test system: HT29 colon
# SNB-75 CNS = test system: SNB-75 CNS
# SNB-19 CNS = test system: SNB-19 CNS
# U251 CNS = test system: U251 CNS
# PC-3 prostate = test system: PC-3 prostate
# SK-MEL-5 melanoma = test system: SK-MEL-5 melanoma
# UACC-62 melanoma = test system: UACC-62 melanoma
# LOX IMVI melanoma = test system: LOX IMVI melanoma
# SK-MEL-28 melanoma = test system: SK-MEL-28 melanoma
# SK-MEL-2 melanoma = test system: SK-MEL-2 melanoma
# EKVX NSCLC = test system: EKVX NSCLC
# SN12C renal = test system: SN12C renal
# UO-31 renal = test system: UO-31 renal
# TK-10 renal = test system: TK-10 renal
# ACHN renal = test system: ACHN renal
# CAKI-1 renal = test system: CAKI-1 renal
# A498 renal = test system: A498 renal
# CCRF-CEM leukemia = test system: CCRF-CEM leukemia
# MOLT-4 leukemia = test system: MOLT-4 leukemia
# SR leukemia = test system: SR leukemia
SMILES,growth (HT29 colon),growth (SNB-75 CNS),growth (SNB-19 CNS),growth (U251 CNS),growth (PC-3 prostate),growth (SK-MEL-5 melanoma),growth (UACC-62 melanoma),growth (LOX IMVI melanoma),growth (SK-MEL-28 melanoma),growth (SK-MEL-2 melanoma),growth (EKVX NSCLC),growth (SN12C renal),growth (UO-31 renal),growth (TK-10 renal),growth (ACHN renal),growth (CAKI-1 renal),growth (A498 renal),growth (CCRF-CEM leukemia),growth (MOLT-4 leukemia) [%],growth (SR leukemia) [%]
COc1ccc2c(c1)nc(N)c1c3ccccc3cn21,73.8%,67.6%,83.4%,72.8%,84%,50.8%,58.7%,74.3%,78.8%,83.8%,72.7%,89.6%,59%,125%,81.1%,68.5%,75.2%,74.5%,73.8,–
COC(=O)[C@]1(CCSC)N[C@H](c2cn(-c3ccccc3)nc2C)[C@@H]2C(=O)N(c3ccccc3)C(=O)[C@@H]21,103%,86%,109%,105%,101%,101%,102%,96.1%,109%,121%,107%,103%,90.9%,118%,113%,101%,93%,–,–,–
COc1ccc(/C=C2\NC(=S)NC2=O)cc1,110%,106%,109%,102%,106%,107%,95.3%,112%,119%,109%,101%,101%,73.6%,113%,94%,98.7%,89%,105%,110,110
Cc1nn(-c2ccccc2)c2ncc3c(c12)C(=O)N(Cc1ccccc1)C3=O,53.5%,-27.1% (active),47.9%,8.03% (active),75.2%,99.5%,75%,37.2%,91.9%,113%,37.3%,23.7%,-30.5% (active),-26% (active),-21.7% (active),-0.521% (active),-10.2% (active),–,–,–
Cc1nn(-c2ccc(Cl)cc2)c2nc3c(nc12)C(=O)C(=O)c1ccccc1-3,4.77% (active),-2.08% (active),62.4%,77.5%,73.9%,43.8%,73.3%,62.6%,67.2%,99.1%,64%,78.7%,59.8%,144%,81.2%,69.8%,59.4%,–,–,–
COc1cc(OC)c2sc(-c3ccc(-n4cncc4-c4ccc(N)cc4)cc3)nc2c1,62.6%,86.1%,71.2%,59.3%,67.7%,56.6%,96.6%,62.7%,97.5%,97.6%,70.3%,76.1%,49.2%,70%,79.7%,76.4%,-3.9% (active),60.5%,46.9,68.3
Cc1cc2cn3c4cccnc4[nH]c(=O)c3c2cc1C,-76.3% (active),79.3%,56.4%,-71.2% (active),67.7%,44.4%,61.2%,-68.5% (active),86.6%,58.2%,76.7%,22.5%,58.9%,61.3%,82.1%,75.7%,95.8%,4.5% (active),18.4,–
CC(c1cc(Cl)ccc1O)c1cc(Cl)ccc1O,2.77% (active),35.8%,68.5%,19.2%,25.9%,7.93% (active),44.8%,30.1%,33.5%,-16.8% (active),41.1%,39.5%,-7.88% (active),90.7%,41.4%,84.9%,81.1%,33.5%,52.1,53.3
CCSc1nnc2n(Cc3ccccc3)c(=O)c3c(C)c(C(N)=O)sc3n12,100%,69.4%,108%,103%,97.3%,95.8%,97.7%,95.6%,109%,102%,99%,103%,67%,111%,93.7%,85.8%,84.2%,–,–,–
Cn1cc(-c2nc(-c3c[nH]c4ncccc34)cs2)c2cccnc21,73.1%,47.1%,82.5%,71.6%,76.6%,57.8%,58.6%,54.3%,90.6%,52.7%,50.5%,84.4%,52.9%,31%,41.4%,28.3%,50.1%,65.3%,69.3,–
COc1ccc(-c2c3c(nn2-c2ccc(N)cc2)CCc2cnoc2-3)cc1OC,93.6%,79.4%,90.3%,89.1%,64.3%,76%,80%,86.4%,116%,101%,102%,92.4%,62.1%,88.5%,81.7%,82.1%,85.3%,61.5%,86.4,–
Cn1cc(-c2csc(-c3cn(C)c4ncccc34)n2)c2cc(Br)cnc21,100%,73.1%,98.5%,87.9%,68.5%,79.3%,82.9%,81.9%,92.1%,111%,84.4%,89.4%,100%,115%,95.5%,85.3%,79%,80%,85,–
CO[C@H]1/C=C/O[C@@]2(C)Oc3c(C)c(O)c4c(O)c(c(/C=N/N5C(C)CN(Cc6ccccc6)CC5C)c(O)c4c3C2=O)NC(=O)/C(C)=C\C=C\[C@H](C)[C@H](O)[C@@H](C)[C@@H](O)[C@@H](C)[C@H](OC(C)=O)[C@@H]1C (stereo partly drawn),87.6%,127%,97.8%,56.9%,-19.5% (active),67.4%,72.8%,76%,94.2%,-39.4% (active),64.7%,87%,34.1%,69.1%,70.1%,117%,96.1%,285%,217,212
O=C1c2nsnc2C(=O)c2c(F)c(F)c(F)c(F)c21,-54.8% (active),-76.4% (active),-86.8% (active),-76.3% (active),7.59% (active),-61.1% (active),-86.9% (active),-49.4% (active),-92.5% (active),-75.4% (active),-13.9% (active),-94.8% (active),-86.9% (active),-98.9% (active),-97.3% (active),-75.9% (active),10.1%,6.36% (active),–,–
Cc1ccc(NC(=O)CSc2nnc3n(Cc4ccccc4)c(=O)c4c(C)c(C(N)=O)sc4n23)cc1,35%,-46.4% (active),68.6%,38.3%,81.5%,77.1%,55.8%,59.9%,13.9%,44.4%,91.7%,58.5%,81.9%,-24.4% (active),75.6%,91.7%,6.08% (active),–,–,–
NC(=O)NN=C(C1CC1)C1CC1,103%,92.6%,106%,98.4%,112%,111%,110%,95.9%,116%,110%,103%,108%,82.1%,101%,95.4%,103%,107%,125%,82.8,85.6
O=C(c1ccccc1)c1ccccc1Cl,92.9%,88.8%,97.1%,99%,96.1%,105%,99.6%,107%,103%,100%,101%,101%,86.7%,94.6%,112%,109%,86.1%,86.3%,94.2,94.5

# — PubChem BioAssay (NCI)
